Test results reported in PubChem BioAssay (NCATS).
Where “and” joins values, the source holds several entries; their conditions need not be identical. Equal values may be shown once. Inconclusive results are not listed. Calls of active or inactive are those of the source. Unless noted, calls follow the shape of the dose curve; as a rule, active = well fitted curve in the direction sought with a large enough effect; inconclusive = small, poorly fitted or top-dose-only effect, or another doubt; inactive = no such curve, though single readings can be large; an effect the other way counts as inactive or inconclusive.

Assays:
[1] = target: ATP-dependent 6-phosphofructokinase (Trypanosoma brucei brucei) (UniProt O15648); assay: qHTS Assay to Find Inhibitors of T. brucei phosphofructokinase: hit validation (AID 492961);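 also: luminescence reports ADP formed as PFK phosphorylates fructose-6-phosphate with ATP; % is scaled to controls: 0 for no effect and ±100 for the full control effect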; settings: T. brucei PFK, ADP-Glo luminescence; series mostly up to 51.4 µM
Sequence of ATP-dependent 6-phosphofructokinase (Trypanosoma brucei brucei) (O15648 whole entry, looked up): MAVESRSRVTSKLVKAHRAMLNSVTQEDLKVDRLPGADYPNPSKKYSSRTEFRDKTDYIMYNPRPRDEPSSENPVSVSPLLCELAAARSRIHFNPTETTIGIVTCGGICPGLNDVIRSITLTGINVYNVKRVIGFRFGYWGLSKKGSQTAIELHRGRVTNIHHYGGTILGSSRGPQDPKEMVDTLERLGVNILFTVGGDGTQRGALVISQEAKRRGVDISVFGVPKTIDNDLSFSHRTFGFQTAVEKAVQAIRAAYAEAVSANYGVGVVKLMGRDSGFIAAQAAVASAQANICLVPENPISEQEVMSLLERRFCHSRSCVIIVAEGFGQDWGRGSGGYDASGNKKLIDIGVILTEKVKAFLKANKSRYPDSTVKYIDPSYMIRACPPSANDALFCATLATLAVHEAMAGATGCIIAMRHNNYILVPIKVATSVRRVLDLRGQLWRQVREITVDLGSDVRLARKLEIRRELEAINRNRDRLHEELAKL
In short: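 PFK 1.25 nM, F6P 0.5 mM, ATP 0.1 mM, MgCl2 5 mM, 0.1 M TEA pH 8.0, Tween20 0.01%, BSA 0.1%; 45 min RT. ADP-Glo two-step detection, luminescence. qHTS titration; curve fitting with curve-class categorization.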

[2] = target: Luciferin 4-monooxygenase (Photinus pyralis) (UniProt P08659); assay: Biochemical firefly luciferase enzyme assay for NPC (AID 624030);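 also: purified P. pyralis luciferase at 10 nM with luciferin and ATP substrate; 0% = DMSO and -100% = full luciferase inhibition by PTC124 control; nearly all actives have a fitted effect of over 70% in size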; settings: purified P. pyralis luciferase, luminescence, 5 min; series mostly up to 58.6 µM
Sequence of Luciferin 4-monooxygenase (Photinus pyralis) (P08659 whole entry, looked up): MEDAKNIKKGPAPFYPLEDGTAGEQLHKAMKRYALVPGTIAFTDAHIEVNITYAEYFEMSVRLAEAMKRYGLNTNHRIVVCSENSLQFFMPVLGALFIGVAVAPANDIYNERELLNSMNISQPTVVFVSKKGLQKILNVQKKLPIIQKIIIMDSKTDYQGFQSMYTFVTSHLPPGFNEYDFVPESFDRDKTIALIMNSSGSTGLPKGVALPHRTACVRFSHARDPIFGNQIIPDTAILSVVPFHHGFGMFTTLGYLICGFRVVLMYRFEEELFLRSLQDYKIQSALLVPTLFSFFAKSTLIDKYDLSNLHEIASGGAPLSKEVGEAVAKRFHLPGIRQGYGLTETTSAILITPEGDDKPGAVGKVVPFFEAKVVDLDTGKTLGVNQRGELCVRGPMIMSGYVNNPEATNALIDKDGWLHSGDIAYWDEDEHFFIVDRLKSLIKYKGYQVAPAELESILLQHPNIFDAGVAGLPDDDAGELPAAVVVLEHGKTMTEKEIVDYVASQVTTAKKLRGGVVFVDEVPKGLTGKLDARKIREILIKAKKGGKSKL
In short: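 Counter-screen for direct inhibition of the luciferase enzyme by approved-drug library compounds, run at 10 nM enzyme in 50 mM Tris acetate (final). Luminescence was read within 5 min of enzyme-buffer addition and normalized to PTC124 versus DMSO (0%).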

AA1029 = assay: qHTS profiling for inhibitors of Plasmodium falciparum proliferation (AID 504749); also: nearly all actives have a fitted effect of over 60% in size; also: potency is read from the fitted curve at half-maximal effect; settings: P. falciparum in erythrocytes, SYBR Green DNA, 72 h; series mostly up to 28.7 µM
In short: (§1)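 Parasite proliferation within erythrocytes, 72 h exposure. Endpoint: SYBR Green I fluorescence after overnight lysis at room temperature. Controls: 0.29 uM artemisinin, DMSO.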

ATS95 = assay: as above; settings: P. falciparum in erythrocytes, SYBR Green DNA, 72 h; series mostly up to 28.7 µM
In short: as §1

C2A = assay: as above; settings: P. falciparum in erythrocytes, SYBR Green DNA, 72 h; series mostly up to 28.7 µM
In short: as §1

CP185 = assay: as above; settings: P. falciparum in erythrocytes, SYBR Green DNA, 72 h; series mostly up to 28.7 µM
In short: as §1

CP238 = assay: as above; settings: P. falciparum in erythrocytes, SYBR Green DNA, 72 h; series mostly up to 28.7 µM
In short: as §1

CP256 = assay: as above; settings: P. falciparum in erythrocytes, SYBR Green DNA, 72 h; series mostly up to 28.7 µM
In short: as §1

CP262 = assay: as above; settings: P. falciparum in erythrocytes, SYBR Green DNA, 72 h; series mostly up to 28.7 µM
In short: as §1

FAB9 = assay: as above; settings: P. falciparum in erythrocytes, SYBR Green DNA, 72 h; series mostly up to 28.7 µM
In short: as §1

P93_24 = assay: as above; settings: P. falciparum in erythrocytes, SYBR Green DNA, 72 h; series mostly up to 28.7 µM
In short: as §1

P94_40 = assay: as above; settings: P. falciparum in erythrocytes, SYBR Green DNA, 72 h; series mostly up to 28.7 µM
In short: as §1

PAD = assay: as above; settings: P. falciparum in erythrocytes, SYBR Green DNA, 72 h; series mostly up to 28.7 µM
In short: as §1

TAB113 = assay: as above; settings: P. falciparum in erythrocytes, SYBR Green DNA, 72 h; series mostly up to 28.7 µM
In short: as §1

[3] = Cellular Toxicity (caspase-3) SHSY5Y (AID 657); settings: SH-SY5Y caspase-3 activation, DMSO zero, 10 µM staurosporine = 100%; series mostly up to 91.7 µM
In short: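 SH-SY5Y human neuroblastoma cells (1500/well) were treated with compounds for 16 h at 37 °C, then Caspase-Glo 3/7 luminescence was read after 1 h at room temperature. Data normalized to DMSO and 10 uM staurosporine; AC50 from Hill fits.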

[4] = Cellular Toxicity (caspase-3) SK-N-SH (AID 661); settings: SK-N-SH caspase-3 activation, qHTS, DMSO as zero, staurosporine as full; series mostly up to 91.7 µM;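 also: 0% = DMSO basal and 100% = 10 µM staurosporine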
In short: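 Human SK-N-SH neuroblastoma cells, 1500/well, were exposed to compounds for 16 hours at 37 °C. Caspase-Glo 3/7 luminescence was normalized to DMSO (basal) and 10 uM staurosporine (100%), and AC50 came from a Hill fit.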

[5] = Cell Viability - LYMP2-025 (AID 976); settings: LYMP2-025 lymphoblastoid cell viability; series mostly up to 92.2 µM; also: potency is read from the fitted curve at half-maximal effect
In short: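 Human lymphoblastoid LYMP2-025 cells, 2500/well, exposed 24 h at 37 C in complete medium in 1536-well qHTS. Viability as cellular ATP by CellTiter-Glo luminescence; AC50 from Hill fits of concentration-response data.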

[6] = target: Retinoic acid receptor RXR-alpha (Homo sapiens) (UniProt P19793); assay: qHTS assay for small molecule antagonists of retinoid X receptor alpha signaling (AID 588546; active = well fitted inhibition curve with a large enough effect in the signal ratio, with a control signal flat, not every such curve was filed as active; the % refers to the signal ratio;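 also: cells stimulated with 9-cis-retinoic acid as agonist; % is scaled to controls: 0 for no effect and ±100 for the full control effect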); settings: HEK293T RXRa-UAS-bla, beta-lactamase ratio, antagonist mode
Sequence of Retinoic acid receptor RXR-alpha (Homo sapiens) (P19793 whole entry, looked up): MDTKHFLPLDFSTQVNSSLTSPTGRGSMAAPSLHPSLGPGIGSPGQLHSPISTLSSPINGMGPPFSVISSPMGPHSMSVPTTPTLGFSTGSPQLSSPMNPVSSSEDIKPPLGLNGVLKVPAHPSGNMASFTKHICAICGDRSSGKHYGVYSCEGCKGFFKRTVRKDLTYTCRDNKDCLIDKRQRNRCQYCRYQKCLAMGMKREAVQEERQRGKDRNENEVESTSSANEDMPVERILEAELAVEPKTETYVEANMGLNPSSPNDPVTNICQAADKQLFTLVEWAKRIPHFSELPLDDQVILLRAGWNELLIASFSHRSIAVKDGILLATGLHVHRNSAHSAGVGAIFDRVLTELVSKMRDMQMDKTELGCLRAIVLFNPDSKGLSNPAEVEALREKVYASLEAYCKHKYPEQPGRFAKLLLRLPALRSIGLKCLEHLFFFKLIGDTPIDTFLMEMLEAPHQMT
In short: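 Beta-lactamase reporter inhibition, read as CCF4 fluorescence ratio (ex 405, em 460/530 nm) after 2 h at RT. HEK293T UAS-bla cells, 2500/well, were stimulated with 9-cis-RA at 500 or 100 nM final alongside test compound for 18 h at 37 C.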

[7] = qHTS assay for cell viability of HEK293 cells (AID 743288); settings: ATP luminescence (CellTiter-Glo), 18 h; max response: active compounds read low; also: % is scaled to controls: 0 for no effect and ±100 for the full control effect; nearly all actives have a fitted effect of over 50% in size
In short: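 Parental HEK293 cells were seeded at 2,000 cells/well, rested at least 5 h at 37 C, then exposed to compounds in DMSO for 18 h at 37 C. Viability was read as ATP-dependent luciferase luminescence after 30 min at room temperature.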

[8] = qHTS assay for cell viability of the p53RE-bla HCT-116 cell line (AID 743292); settings: p53RE-bla HCT-116 viability, ATP luminescence, 16 h; series mostly up to 95 µM; also: % is scaled to controls: 0 for no effect and ±100 for the full control effect; nearly all actives have a fitted effect of over 55% in size
In short: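 CellSensor p53RE-bla HCT-116 cells, 4,000/well, preincubated 5 h at 37 C, then exposed to compounds in DMSO for 16 h at 37 C. Viability read as CellTiter-Glo luminescence (intracellular ATP) after 30 min at room temperature.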

C[C@]12CC[C@H](O)CC1=CCC1C2CC[C@]2(C)C(=O)CC[C@@H]12 (stereo partly specified)
inactive: Potency [1] | Potency [2] | Potency (AA1029) | Potency (ATS95) | Potency (C2A) | Potency (CP185) | Potency (CP238) | Potency (CP256) | Potency (CP262) | Potency (FAB9) | Potency (P93_24) | Potency (P94_40) | Potency (PAD) | Potency (TAB113)

ClC(Cl)=C(c1ccc(Cl)cc1)c1ccc(Cl)cc1
inactive: outcome [3] | outcome [4] | Potency [5] | max response [6] -7.07% and 0.666% | max response [7] -14.7% and -6.72% and -17.4% | Potency [8]

CCNc1nc(Cl)nc(NC(C)C)n1
inactive: outcome [3] | outcome [4] | Potency [5] | max response [6] -16% and 6.8% | max response [7] 2.61% and -2.5% | Potency [8]

C=CCc1ccc2c(c1)OCO2
inactive: outcome [3] | outcome [4] | Potency [5] | max response [6] 33.4% | max response [7] -8.48% | Potency [8]

O=C(O)COc1ccc(Cl)cc1Cl
inactive: outcome [3] | outcome [4] | Potency [5] | max response [6] -3.05% [middle of 4 runs] | max response [7] 0.426% [middle of 4 runs] | Potency [8]

CNC(=O)O/N=C/C(C)(C)SC
inactive: outcome [3] | outcome [4] | Potency [5] | max response [6] -10.4% and 16.3% and -14.6% | Potency [8]

C=CCc1ccc(OC)cc1
inactive: outcome [3] | outcome [4] | Potency [5] | max response [6] 6.28% | max response [7] 2.04% | Potency [8]

CCNC[C@H](O)c1cccc(O)c1
inactive: Potency [1] | Potency [2] | Potency (AA1029) | Potency (ATS95) | Potency (C2A) | Potency (CP185) | Potency (CP238) | Potency (CP256) | Potency (CP262) | Potency (FAB9) | Potency (P93_24) | Potency (P94_40) | Potency (PAD) | Potency (TAB113)

C[C@@]12CC[C@H]3[C@@H](CC[C@@H]4C[C@H]5S[C@H]5C[C@]43C)[C@H]1CC[C@H]2O
inactive: Potency [1] | Potency [2] | Potency (AA1029) | Potency (ATS95) | Potency (C2A) | Potency (CP185) | Potency (CP238) | Potency (CP256) | Potency (CP262) | Potency (FAB9) | Potency (P93_24) | Potency (P94_40) | Potency (PAD) | Potency (TAB113)

C[N+]1([O-])[C@@H]2CC(OC(=O)[C@@H](CO)c3ccccc3)C[C@@H]1[C@H]1O[C@H]12 (stereo partly specified)
inactive: Potency [1] | Potency [2] | Potency (AA1029) | Potency (ATS95) | Potency (C2A) | Potency (CP185) | Potency (CP238) | Potency (CP256) | Potency (CP262) | Potency (FAB9) | Potency (P93_24) | Potency (P94_40) | Potency (PAD) | Potency (TAB113)

C/C=C/c1ccc2c(c1)OCO2
inactive: outcome [3] | outcome [4] | Potency [5] | max response [6] -0.653% | max response [7] -1.69% | Potency [8]

CC(C)c1c(CN(C)[C@@H](C)Cc2ccccc2)n(C)n(-c2ccccc2)c1=O
inactive: Potency [1] | Potency [2] | Potency (AA1029) | Potency (ATS95) | Potency (C2A) | Potency (CP185) | Potency (CP238) | Potency (CP256) | Potency (CP262) | Potency (FAB9) | Potency (P93_24) | Potency (P94_40) | Potency (PAD) | Potency (TAB113)

ClC1=C(Cl)C2(Cl)C3C(Cl)C=CC3C1(Cl)C2(Cl)Cl (stereo unspecified)
inactive: outcome [3] | outcome [4] | Potency [5] | max response [6] -17.9% | max response [7] -13.7% | Potency [8]

CCc1cccc(CC)c1N(COC)C(=O)CCl
inactive: outcome [3] | outcome [4] | Potency [5] | max response [6] -7.04% | max response [7] -15.4% and -21.3% | Potency [8]

C[C@H]1CN(C2CCC(C#N)(c3ccc(F)cc3)CC2)CC[C@@]1(C(=O)O)c1ccccc1 (stereo partly specified)
inactive: Potency [1] | Potency [2] | Potency (AA1029) | Potency (ATS95) | Potency (C2A) | Potency (CP185) | Potency (CP238) | Potency (CP256) | Potency (CP262) | Potency (FAB9) | Potency (P93_24) | Potency (P94_40) | Potency (PAD) | Potency (TAB113)

O=S1OCC2C(CO1)C1(Cl)C(Cl)=C(Cl)C2(Cl)C1(Cl)Cl (stereo unspecified)
inactive: Potency [5] | max response [6] -29.4% | max response [7] -13.5% | Potency [8]

CC(=O)O[C@H]1CC[C@@]2(C)C(=CC[C@@H]3[C@H]2CC[C@]2(C)C(=O)CC[C@H]32)C1
inactive: Potency [1] | Potency [2] | Potency (AA1029) | Potency (ATS95) | Potency (C2A) | Potency (CP185) | Potency (CP238) | Potency (CP256) | Potency (CP262) | Potency (FAB9) | Potency (P93_24) | Potency (P94_40) | Potency (PAD) | Potency (TAB113)

C[C@H](N)[C@@H](O)c1ccccc1
inactive: Potency [1] | Potency [2] | Potency (AA1029) | Potency (ATS95) | Potency (C2A) | Potency (CP185) | Potency (CP238) | Potency (CP256) | Potency (CP262) | Potency (FAB9) | Potency (P93_24) | Potency (P94_40) | Potency (PAD) | Potency (TAB113)

COc1ccc2c(c1OC)CN1CCc3cc4c(cc3[C@H]1C2)OCO4
active: Potency (AA1029) 2510 nM | Potency (ATS95) 2510 nM | Potency (C2A) 2240 nM | Potency (CP185) 2510 nM | Potency (CP238) 3550 nM | Potency (CP256) 3160 nM | Potency (CP262) 1610 nM | Potency (FAB9) 3160 nM | Potency (P93_24) 2510 nM | Potency (P94_40) 2510 nM | Potency (PAD) 3160 nM | Potency (TAB113) 3160 nM
inactive: Potency [1] | Potency [2]

ClC1=C(Cl)C2(Cl)C3C4C=CC(C4)C3C1(Cl)C2(Cl)Cl (stereo unspecified)
inactive: outcome [3] | outcome [4] | max response [6] -13.5% | max response [7] -24.9%
active: Potency [5] 50100 nM

C#CCN(C)[C@@H](C)Cc1ccccc1
inactive: Potency [1] | Potency [2] | Potency (AA1029) | Potency (ATS95) | Potency (C2A) | Potency (CP185) | Potency (CP238) | Potency (CP256) | Potency (CP262) | Potency (FAB9) | Potency (P93_24) | Potency (P94_40) | Potency (PAD) | Potency (TAB113)

CCOCN(C(=O)CCl)c1c(C)cccc1CC
inactive: outcome [3] | outcome [4] | max response [7] -18.2% and -18.7% | Potency [8]
